Compounds with a hit are over-represented: about 4.1% of the library has one in this group of screens.
hcDAF-12 act: H. contortus DAF-12 activation, primary screen. HEK293 hcDAF-12 lit1-tk-luc reporter, luminescence; 0% DMSO, 100% Δ7-dafachronic acid. activation, % at 6.8 µM. 1.4% of 370,000 active;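 active = activation above the mean of all tested compounds plus 3 SD, cut at about 5.5% in these data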
DAX1 inh-1: NR0B1 (DAX1) inhibition | P51843 | HEK293 Gal4-DAX1 luciferase reporter, luminescence | inhibition, % at 6.75 µM | 0.99% of 340,000 active;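 active = inhibition above the mean over all tested compounds plus 3 SD, cut at about 4.2% in these data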;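 note: inhibition shows as a rise in luminescence from relieved DAX1 repression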
Target sequence (P51843 207-470 limits assumed): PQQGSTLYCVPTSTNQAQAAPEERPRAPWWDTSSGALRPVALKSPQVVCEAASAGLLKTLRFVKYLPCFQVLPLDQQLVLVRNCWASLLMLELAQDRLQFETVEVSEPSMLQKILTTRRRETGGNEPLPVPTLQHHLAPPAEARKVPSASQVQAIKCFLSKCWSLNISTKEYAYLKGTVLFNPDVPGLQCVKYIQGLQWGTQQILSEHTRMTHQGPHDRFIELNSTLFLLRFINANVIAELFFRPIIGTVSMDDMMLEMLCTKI
hgDAF12 agonist: hgDAF-12 agonism, primary luciferase screen | HEK293 GAL4-hgDAF12 UAS-luciferase reporter, agonist luminescence; normalized to butyrate control | activation, % at 6.8 µM | 1.8% of 370,000 active | AID 687014;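 active = activation above a cutoff set at the mean of all screened compounds plus 3 SD, cut at about 10% in these data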
ssDAF-12 act: S. stercoralis DAF-12 activation, primary screen; HEK293 ssDAF-12/GRIP1 lit1-tk-luc reporter, luminescence; % of 3 µM dafachronic acid response; 1% of 370,000 active; activation, % at 6.8 µM;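 active = activation above the mean over all tested compounds plus 3 SD, cut at about 0.9% in these data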
DAX1 inh-2: DAX1 (NR0B1) inhibition, primary screen | HEK293T StAR-luciferase reporter, SF-1/DAX-1 repression relief | inhibition, % at 6.8 µM | 1.1% of 370,000 active | AID 652010;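 active = inhibition above the mean over all tested compounds plus 3 SD, cut at about 3.6% in these data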;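 note: higher inhibition means more luminescence from relief of DAX-1 repression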
A number is an active result; . = inactive; / = no result given.

SMILES	hcDAF-12 act	DAX1 inh-1	hgDAF12 agonist	ssDAF-12 act	DAX1 inh-2
c1ccc2c(c1)oc1c(Nc3ccc4c(c3)OCO4)ncnc12	.	.	12	.	.
FC(F)(F)c1nnc2ccc(NCc3ccccc3)nn12	.	.	.	.	.
CN1CCN(c2ccc(NC(=O)CSc3ccccc3)cc2F)CC1	.	5.3	11	.	.
CCC(C)(C(=O)NC1CCCCC1)N(Cc1cccs1)C(=O)c1ccc(=O)[nH]c1 (stereo unspecified)	.	4.7	.	.	.
COc1ccc(C(=O)N(C)[C@H]2C[C@H]3c4[nH]c5cccc(-c6ccccc6)c5c4CCN3C[C@H]2[C@H](C)O)cc1	.	/	.	.	.
Cc1ccc(Nc2cc(C)nc(-c3ccccc3O)n2)cc1	.	.	12.5	.	.
O=C(c1cc2ccccc2oc1=O)N(Cc1ccccc1F)C1CCS(=O)(=O)C1 (stereo unspecified)	5.8	.	.	.	.
O=C(N/N=C/c1ccncc1)C1C2CCCCCCC21 (stereo unspecified)	.	.	.	.	.
O=C(Cc1c[nH]c2ccccc12)OCC(=O)c1ccccc1	.	.	.	1.2	.
C[C@H]1[C@@H](OC(=O)NCc2ccc(C(F)(F)F)cc2)CC[C@@]23CCCN2C(=O)CCC[C@@H]13	.	/	.	.	/
CN(CCOC(=O)c1cc2ccccc2o1)C1CN(Cc2cn(Cc3ccccc3C(F)(F)F)nn2)S(=O)(=O)C1 (stereo unspecified)	.	/	.	.	.
Cc1cc(SCC(=O)NCCC2=CCCCC2)nc2ccccc12	.	.	.	.	.
CC1(C)Cc2nc3sc(C(=O)NCCCO)c(N)c3cc2CO1	.	6.5	.	.	.
Cc1nc(N2CCOCC2)nc(N2CCCCC2C)c1[N+](=O)[O-] (stereo unspecified)	.	5.5	.	.	.
COc1ccc(S(=O)(=O)N2CCCCCC2)c2ccccc12	.	/	.	.	.
COC(=O)[C@@]12CCCCC=C1N(CCc1ccc(Cl)cc1)C(=O)[C@H]2CC(=O)NCCCCc1ccccc1	.	/	.	.	.
Cc1cccc(NC(=O)C(=O)NCC2CCCO2)c1 (stereo unspecified)	.	.	13	.	3.8
CC(Oc1ccccc1)C(=O)N1CCCc2ccccc21 (stereo unspecified)	.	.	.	.	.
O=C(OCc1cn(Cc2cccc(F)c2)nn1)N1CCOCC1	.	/	.	.	.
COc1ccc2ccccc2c1-c1c(C(=O)c2ccc(Br)cc2)[nH]c(N)c1C(=O)NC1CCCCC1	.	/	.	.	/
COCCOC(=O)C1=C(N)OC2=C(C(=O)CC(C)(C)C2)C1c1ccncc1 (stereo unspecified)	.	5.3	.	.	.
CC1(C)CC(=O)c2sc(NC(=O)C3COc4ccccc4O3)nc2C1 (stereo unspecified)	.	.	.	1.6	.
CCOC(=O)C1=NOC(C(=O)NC2CCCC2)(C(=O)c2ccc(OC)cc2)C1 (stereo unspecified)	.	/	.	.	.
CCCn1nnc(NC(=O)c2cccc(Cl)c2)n1	.	.	.	.	.
O=S1(=O)c2c(NCc3ccco3)cccc2Oc2ccccc2CN1Cc1cn(Cc2ccc(C(F)(F)F)cc2)nn1	.	/	.	.	.
SMILES	hcDAF-12 act	DAX1 inh-1	hgDAF12 agonist	ssDAF-12 act	DAX1 inh-2
COc1ccccc1C(=O)NCc1nnc(SCC(=O)Nc2nccs2)n1C	.	8.3	.	.	.
COCC(=O)N[C@@H]1C[C@@H]2O[C@H](CO)CC[C@@H]2O[C@@H]1CCc1ccc(-c2ccccc2)cc1	.	/	.	.	.
CN1CCCN(C(=O)c2cc3c(s2)CCCC3)CC1	.	.	.	.	.
O=C1c2ccccc2C(=O)c2c(NCc3cccnc3)cccc21	.	.	.	.	.
Nc1[nH]n(-c2ccccc2)c(=O)c1N=Nc1ccccc1[N+](=O)[O-]	.	.	.	.	.
O=C(C1CCC(Cn2c(=S)[nH]c3ccccc3c2=O)CC1)N1CCOCC1 (stereo unspecified)	.	5.7	.	.	.
Cc1nn(-c2ccccc2)c(N)c1C(O)(CSc1nccn1C)C(F)(F)F (stereo unspecified)	.	.	.	0.9	.
C[C@H]1CN(C(=O)OC(C)(C)C)CCN1c1ccc(N2CC[C@@H](O)C2)c(C#N)c1	.	/	.	.	.
Cc1ccc(C)c(N(C(=O)c2csnn2)C(C(=O)NC2CCCCC2)c2cccnc2)c1 (stereo unspecified)	.	4.4	.	.	.
O=C(c1c(F)cccc1F)N1CCC(Oc2cccnc2)CC1	.	/	.	.	.
CC(C)Cc1cc(C(=O)Nc2cccnc2)no1	.	.	.	.	4.4
O=C(CSc1ccccn1)N/N=C/c1c[nH]c2ccccc12	5.8	.	.	.	.
O=C(Nc1ccc(Cl)cc1)C1=Cc2cc(Cl)ccc2OC1	.	.	.	.	.
O=C(CSc1nc2ccccc2[nH]1)N/N=C/c1ccncc1	.	/	.	.	.
Cc1ccc(C(=O)NCC(=O)NC2CCC(C)CC2)s1 (stereo unspecified)	.	.	.	.	.
CC(C(=O)NC1CCCc2ccccc21)N1CCN(Cc2ccc3c(c2)OCO3)CC1 (stereo unspecified)	.	.	.	1.0	.
C/C(=N\NC(=O)c1ccccc1)c1ccc2c(c1)OCO2	.	5.2	.	.	.
CC(C)c1ccccc1NC(=O)COC(=O)COc1ccccc1[N+](=O)[O-]	.	.	.	1.9	.
Nc1ccn([C@@H]2O[C@H](C(=O)N[C@H](Cc3ccccc3)C(=O)N3CCN(C(=O)N4CCOCC4)CC3)[C@@H](O)[C@H]2O)c(=O)n1	.	/	.	.	.
Nc1ccc(S(=O)(=O)N2CCCC2)cc1	.	6.0	.	.	.
Cn1cc(CC(=O)Nc2ccc(Nc3cccnc3)cc2)c2ccccc21	.	/	.	.	.
Cc1cc(C)cc(NC(=O)C(Sc2ncnc3ccccc23)c2ccccc2)c1 (stereo unspecified)	6.4	.	.	.	.
CCCCc1c(-c2ccccc2OC)ncn1Cc1ccccc1F	.	/	.	.	.
O=C(O)CCC(=O)Nc1cccc2cccnc12	.	5.2	.	.	.
O=C(c1cc2cc(Cl)ccc2[nH]1)N1CCN(c2ccccc2F)CC1	.	.	.	.	.
SMILES	hcDAF-12 act	DAX1 inh-1	hgDAF12 agonist	ssDAF-12 act	DAX1 inh-2
CC(=O)Nc1ccc2c(c1)[nH]c(=O)c1ccccc12	.	4.6	.	.	.
CCOC(=O)C1(Cc2cccc(OC)c2)CCCN(C(=O)c2cc(CC(C)C)[nH]n2)C1 (stereo unspecified)	.	.	.	.	3.8
COc1cccc(C=C2Cc3ccccc3C2=O)c1	.	/	.	.	.
Cc1nn(-c2nc(-c3ccco3)cc(C(F)(F)F)n2)c(C)c1Br	.	4.7	.	.	.
CCN1CCN(c2ccc(NC(=O)c3ccc4c(c3)OCO4)cc2)CC1	.	.	12	.	.
CCc1cccc2c(C(=O)CN3C(=O)NC4(CCCCC4)C3=O)c[nH]c12	.	.	.	.	3.9
CCOc1cc(S(=O)(=O)NCCc2ccc(OC)c(OC)c2)c(OCC)cc1-n1cnnn1	.	.	.	.	.
COc1ccccc1CC(=O)NC1CC1	.	.	.	.	.
CCOC(=O)[C@@]12CCCC3=C1N(CCC3)C(=O)[C@H]2CC(=O)N1CCN(C(=O)c2ccco2)CC1	.	/	.	.	.
CCC(C)OC(=O)c1[nH]c2c(c1C)C(=O)CC(c1ccc(N(C)C)cc1)C2 (stereo unspecified)	.	.	11	.	.
Cc1c(Cl)cccc1S(=O)(=O)Nc1ccnn1C	.	4.3	.	.	.

Source: PubChem (The Scripps Research Institute Molecular Screening Center)
